GLP1R cytotox: cytotoxic in the GLP-1 receptor inverse agonist counter-screen | AID 624418 | hit rate 0.13% among 410,000 | Potency, µM (series often up to 38.3 µM), hits mostly inhibitors | HEK293 cAMP-luciferase reporter cells, luminescence, 24 h;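 also: loss of luciferase light is scored as toxicity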
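Here, cytotoxicity is scored as loss of luminescence. The MLSMR collection was tested on cells seeded in medium containing 10% Nu serum, with a 24 hr compound exposure preceded by 12 hours of culture.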
GLP1R inv ag: acts as inverse agonist at human GLP-1 receptor | HEK293 GLP-1R CRE-luciferase, luminescence, 24 h; GLP-1R form is constitutively active | AID 624417 | hit rate 1.6% among 410,000 | Potency, µM (top dose mostly 38.3 µM), actives largely listed as inhibitors | P43220; also: nearly all actives have a fitted effect of over 55% in size
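Seeding at 200 cells/uL, 12 h culture, 24 hr compound treatment, then luciferase reagent and a luminescence read; cells are HEK293 stably expressing a constitutively active GLP-1R plus cAMP-responsive luciferase.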
PTHR1 agonist: activates the human parathyroid hormone receptor PTHR1; HEK293 GP2 PTHR1 cells, GloSensor cAMP luminescence, 1 h; Potency, µM (highest dose often 115 µM), hits mostly activators; hit rate 0.075% among 410,000; also: nearly all actives have a fitted effect of over 55% in size
Target sequence (Q03431 whole entry, looked up): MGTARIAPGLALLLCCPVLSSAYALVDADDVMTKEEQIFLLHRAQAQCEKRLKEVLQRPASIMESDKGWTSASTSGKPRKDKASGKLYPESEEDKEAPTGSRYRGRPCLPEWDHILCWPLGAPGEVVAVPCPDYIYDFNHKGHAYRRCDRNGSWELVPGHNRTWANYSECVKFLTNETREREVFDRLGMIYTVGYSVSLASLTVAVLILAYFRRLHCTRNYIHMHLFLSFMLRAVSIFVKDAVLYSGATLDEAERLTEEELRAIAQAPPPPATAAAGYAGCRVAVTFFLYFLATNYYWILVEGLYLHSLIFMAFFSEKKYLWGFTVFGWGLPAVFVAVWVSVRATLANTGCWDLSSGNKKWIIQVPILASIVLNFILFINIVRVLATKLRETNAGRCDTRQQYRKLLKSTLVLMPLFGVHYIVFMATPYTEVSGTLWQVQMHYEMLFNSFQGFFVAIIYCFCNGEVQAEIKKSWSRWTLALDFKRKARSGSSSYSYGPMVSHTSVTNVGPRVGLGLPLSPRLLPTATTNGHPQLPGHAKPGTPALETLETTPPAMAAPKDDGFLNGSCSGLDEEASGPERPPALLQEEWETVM
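HEK-293-derived GP2 cells expressing PTHR1 and a GloSensor cAMP reporter, 3,000/well, plated overnight, given luciferin plus IBMX (each 0.5 mM as added) for 1 h at 37 °C, then compound for 1 h at 37 °C. Luminescence was read after 15 min at room temperature.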
GLP1R ag: GLP-1 receptor (human) agonism | P43220 | HEK293 GLP-1R CRE-luciferase, luminescence, 4-6 h; cells express a hypersensitive GLP-1R form | Potency, µM (doses to about 45.6 µM), actives largely listed as activators | hit rate 0.007% among 380,000 | AID 624172
Each line names hits and unclear results; the compound was inactive in the other large screens; ! = not confirmed by another sample. Hits are enriched below; roughly 1.7% of the tested compounds scored in any of these assays. Calls follow the shape of the dose curve; as a rule, active = well fitted curve in the direction sought with a large enough effect; inconclusive = small, poorly fitted or top-dose-only effect, or another doubt; inactive = no such curve, though single readings can be large; an effect the other way counts as inactive or inconclusive.

O[C@H]1C[C@H](c2ccc(Cl)cc2)N(CC2CCCCC2)C[C@@H]1n1cc(C2CC2)nn1	GLP1R cytotox inconclusive, GLP1R inv ag 10µM
O=C(Nc1nc2c(s1)CCCC2)c1ccc(S(=O)(=O)N2CCCc3ccccc32)cc1	GLP1R inv ag 4µM
CCOC(=O)c1cccc(NC(=O)CCCn2c(C)c3cnn(-c4ccccc4)c(=O)c3c2C)c1	GLP1R inv ag inconclusive (no result: GLP1R ag)
OCCCn1c(C2CCCN2c2nc(-c3ccc(F)cc3)cs2)nc2cc(Cl)c(Cl)cc21 (stereo not given)	GLP1R inv ag inconclusive
Cc1ccc(Sc2c(C=O)c3ccccc3n2C)cc1	GLP1R cytotox inconclusive, GLP1R inv ag 5.6µM
Cc1ccc(NC(=O)c2c(C)oc3ncn(CC(C)C)c(=O)c23)nc1	none (no result: GLP1R ag)
CCN(CC)CCCNc1ncnc2scc(-c3ccc(F)cc3)c12	GLP1R inv ag 7.1µM
CCCCCC(=O)N1C[C@H](n2cc(-c3ccc(F)cc3)nn2)[C@@H](O)C[C@@H]1c1ccc(Cl)cc1	GLP1R cytotox inconclusive, GLP1R inv ag 10µM
COc1ccccc1CNCc1cc(Br)ccc1OC	GLP1R inv ag 6.3µM
CC(C)=C1CCC(C)CC1=NNC(N)=S (stereo not given)	GLP1R cytotox inconclusive, GLP1R inv ag inconclusive
CC(C)C(=O)Nc1cccc(COc2ccccc2CN(Cc2ccccc2)C(=O)OC(C)(C)C)c1	GLP1R inv ag 11µM
CC1CN(c2ncnc3c2c(-c2ccccc2)cn3-c2ccc(F)cc2)CC(C)O1 (stereo not given)	GLP1R inv ag 4µM
CN1[C@@H]2CCC[C@@H]1CC(NC(=O)c1nn(C)c3ccccc13)C2 (stereo not given in full)	none (no result: GLP1R cytotox, GLP1R inv ag, PTHR1 agonist)
c1cncc(-c2nc(N3CCOCC3)c3c4c(sc3n2)CCC4)c1	none
Cc1ccc(N2C(=O)CCSC23C(=O)N(Cc2ccccc2)c2ccccc23)cc1 (stereo not given)	none (no result: GLP1R ag)
Cc1ccc(C(=O)Nc2ccccc2Sc2ccccc2)cc1	none
Cc1ccc(C23CC4CC(CC(C(=O)N5CCN(C)CC5)(C4)C2)C3)cc1	GLP1R inv ag 8.91µM
CCN1CCN(Cc2ccc(NC(=O)c3cc(NC(=O)c4cnnc5ccccc45)cc(OC)c3)cc2C(F)(F)F)CC1	GLP1R cytotox inconclusive, GLP1R inv ag 8.91µM!
O=[N+]([O-])c1cc(C(F)(F)F)ccc1NCCCCNS(=O)(=O)c1ccc(Cl)cc1	none
COCCn1c(C)cc(C(=O)COC(=O)c2cccc(O)c2)c1C	GLP1R inv ag 0.89µM
Cc1ccc(S(=O)(=O)NC(C)C(c2cccs2)N2CCN(C)CC2)cc1 (stereo not given)	GLP1R inv ag inconclusive
Cc1ccc(CNC(=O)C2CCN(S(=O)(=O)c3c(C)noc3/C=C/c3cccs3)CC2)cc1	none (no result: GLP1R ag)
O=S(=O)(NCC(c1ccc2c(c1)OCO2)N1CCOCC1)c1ccc(Br)cc1 (stereo not given)	GLP1R inv ag inconclusive
CCOc1cccc(CN2CCCC(N3CCN(c4cccc(Cl)c4)CC3)C2)c1O (stereo not given)	GLP1R inv ag 10µM
CC(C)(C)OC(=O)N(Cc1ccccc1)Cc1ccccc1OCc1cccc(NC(=O)c2ccccc2)c1	GLP1R inv ag inconclusive
C=CCN(C(=O)c1cccc(S(=O)(=O)N2CCN(C)CC2)c1)c1nc(-c2ccccc2)cs1	GLP1R inv ag 11.2µM
CC(C)Oc1cc(F)ccc1-c1cc(C(=O)Nc2ccccc2)[nH]n1	GLP1R inv ag 11µM
O=c1c2ccccc2sc2ccc(NCCCN3CCOCC3)cc12	GLP1R inv ag inconclusive
COc1cccc(C(=O)c2cn(CC(=O)Nc3cccc(C)c3C)c3nc(C)ccc3c2=O)c1	none (no result: GLP1R ag)
COc1ccccc1OCC(=O)NNC(=O)C1CCN(c2ncnc3sc(C)c(C)c23)CC1	GLP1R inv ag inconclusive
Cc1ccc(NC(=O)CN2C(=O)CSc3ccc(S(=O)(=O)N(C)C)cc32)c(C)c1	none (no result: GLP1R ag)
O=c1c2ccccc2n(Cc2c(F)cccc2Cl)c(=O)n1Cc1ccccc1	none (no result: GLP1R ag)
COc1cccc(CNC(=O)c2cccnc2Sc2ccccc2)c1	GLP1R ag inconclusive
Cc1ccc(-c2nc(S(=O)(=O)c3ccc(C)cc3)c(N3CCCCC3)o2)cc1	none (no result: GLP1R ag)
CCOC(=O)c1cc(C)n(Cc2cccc(OC)c2OC)c1C	GLP1R inv ag 4µM
CC(C)(C)c1csc(NC(=O)c2ccc(Cl)s2)n1	GLP1R inv ag 2.82µM
CCOC(=O)c1ccc(NC(=O)Cn2nc(C)c3nn(-c4ccc(Cl)cc4)c(C)c3c2=O)cc1	none (no result: GLP1R ag)
CN(C)c1ccc(N=Nc2ccccc2Br)cc1	GLP1R cytotox inconclusive, GLP1R inv ag inconclusive
CC1CCc2[nH]c3ccc(C(=O)N4CCCC(C(F)(F)F)C4)cc3c2C1 (stereo not given)	GLP1R inv ag 10µM
CC(C)(C)NC(=O)c1ccc2c(c1)C1C3CCC(C3)C1C(c1ccccc1)N2 (stereo not given)	GLP1R inv ag 2.82µM
CC(Nc1nc(-c2ccncc2)nc2ccccc12)c1ccccc1 (stereo not given)	GLP1R inv ag 7.08µM, GLP1R ag inconclusive
COc1ccc(-c2ccc3[nH]c4c(c3c2)CCN2C[C@@H]([C@H](C)O)[C@@H](N(C)C(=O)Nc3cc(Cl)cc(Cl)c3)C[C@@H]42)cc1	GLP1R inv ag inconclusive
Cc1cc(NC(=O)CC(CN(C)S(=O)(=O)c2ccccc2)c2ccccc2)no1 (stereo not given)	GLP1R inv ag 10µM
CS(=O)(=O)c1ccc(-c2cccc(NC(=O)c3ccco3)c2)nn1	none
Cc1ccc(/C=C/C(=O)N2CC(C)CC(C)C2)o1 (stereo not given)	GLP1R cytotox inconclusive, GLP1R inv ag 10µM
CN(Cc1cccc(F)c1)C(=O)c1cccc(S(=O)(=O)N2CCN(Cc3ccccc3)CC2)c1	GLP1R inv ag inconclusive
CC1C/C(=N\NC(N)=S)c2cc(Cl)ccc2S1 (stereo not given)	GLP1R cytotox 2.2µM, GLP1R inv ag inconclusive
CC1CCN(S(=O)(=O)c2cc(C(=O)Nc3ccc(Br)cc3F)n(C)c2)CC1	GLP1R cytotox inconclusive, GLP1R inv ag inconclusive
Cc1ccc(C(=O)Nc2nc(C(C)(C)C)cs2)s1	GLP1R inv ag inconclusive
CC1=NN(C(=O)COc2ccc(C)c(C)c2)C(O)(c2ccc(Cl)cc2)C1 (stereo not given)	GLP1R inv ag 13µM
C[C@@H](c1ccccc1)N1C[C@H](COCc2ccccc2)Oc2cc(N3CC[C@H](O)C3)ccc2S1(=O)=O	GLP1R inv ag 10µM
Cc1ccc(C(c2c(O)cc(C)n(Cc3ccco3)c2=O)N2CCC(C)CC2)cc1 (stereo not given)	GLP1R inv ag inconclusive (no result: GLP1R ag)
CCCC1([C@H](O)C/C=C/[C@H]2[C@H](O)CC(=O)[C@@H]2CCCCCCC(=O)OC)CCC1	none (no result: GLP1R cytotox, GLP1R inv ag, PTHR1 agonist)
O=C1c2ccccc2C2=Nc3ccccc3SC(c3cccc(F)c3)C12 (stereo not given)	GLP1R cytotox 7.9µM, GLP1R inv ag inconclusive
O=C(NC(=S)N1CCN(c2nc(-c3ccccc3)cs2)CC1)c1cccnc1	GLP1R inv ag 8.91µM
COc1ccc(C2CC(c3cccs3)=NN2C(=O)CSc2nc3ccccc3s2)cc1 (stereo not given)	GLP1R inv ag inconclusive
COc1ccc(-c2ccc(NC(=O)c3ccco3)cc2)nn1	GLP1R inv ag 7.1µM
Cc1ccc(Nc2c(-c3ccsc3)nc3c(C)cccn23)cc1	GLP1R inv ag inconclusive (no result: GLP1R ag)
CCCOc1ccc(Nc2nc(SC)ncc2C(=O)OCC)cc1	none (no result: GLP1R ag)
